Measured values published in ChEMBL document CHEMBL3988442, “University of Dundee, Small-Polar-MMV Screening Library” (2021).
Out of some 66,000 compounds screened, about 960 (1.5%) showed an effect of 50% or more. The sample as a whole holds a higher share of strong results than the screen did.

Test system: Trypanosoma brucei
Experiment: Trypanosoma brucei 72 hour study
Type: functional, organism-based
Set-up: scale not given: in the data most compounds retested in dose-response had high values

Cn1cc(CNC2CC3(CCN(S(C)(=O)=O)CC3)c3ccccc32)cn1.O=C(O)C(F)(F)F (configuration not stated)
Percent Effect (30.3 µM, […]): -14.03%

CC(C)c1nnc(N2C[C@@H]3CC[C@H](C2)N(CC2CCC2)C3)s1
Percent Effect (30 µM, 30.03 µM): -2.589%

CN(C)Cc1cnc(C2CCN(C(=O)c3ccccc3F)C2)[nH]1.Cl (configuration not stated)
Percent Effect (30.3 µM, […]): 3.217%

O=C(Cn1ccc2sccc2c1=O)NCCCc1ccccc1
Percent Effect (30 µM, 30.03 µM): -11.95%

Cn1cccc1C(=O)N1CCC2(CC1)CC(N1CCOCC1)C2.O=C(O)C(F)(F)F
Percent Effect (30.3 µM, […]): -54.57%

CCNC(=O)NC1CCC(Oc2ccccc2C#N)CC1 (configuration not stated)
Percent Effect (30 µM, 30.03 µM): 74.2%

CN(C)CCN(C)C(=O)NC1CCC(Oc2ccccc2C#N)CC1 (configuration not stated)
Percent Effect (30 µM, 30.03 µM): 7.047%

CN(C)C1(C(=O)NC2CCC(Oc3ccccc3C#N)CC2)CCC1 (configuration not stated)
Percent Effect (30 µM, 30.03 µM): -17.82%

CCOCc1ccc(CNc2cncc(-n3cccn3)n2)cc1
Percent Effect (10 µM): -32.35%

CC(NC(=O)C(C)(C)C)c1cc(O)nc(-c2cccnc2)n1 (configuration not stated)
Percent Effect (30.3 µM, […]): -7.147%

CC(=O)N1CCN(C(=O)c2csc(-c3ccc(C)cc3C)n2)CC1
Percent Effect (10 µM): -21.97%

CC(=O)N1CCCN(C(=O)c2csc(-c3ccc(C)cc3C)n2)CC1
Percent Effect (30 µM, 30.03 µM): 20.93%

CC(=O)NCC1CCN(C(=O)c2csc(-c3ccc(C)cc3C)n2)CC1
Percent Effect (30 µM, 30.03 µM): 56.57%

CN(C)C1CCC2(CCN(Cc3nccn3C)CC2)c2ccccc21.O=C(O)C(F)(F)F.O=C(O)C(F)(F)F (configuration not stated)
Percent Effect (30.3 µM, […]): -42.21%

CNCC(=O)N1CC(c2cc(Nc3ncccn3)nc(C)n2)C1.Cl
Percent Effect (30 µM, 30.03 µM): -14.51%

Cn1cnnc1C1CCCN(C(=O)c2cc(-c3ccccc3)on2)C1 (configuration not stated)
Percent Effect (30 µM, 30.03 µM): -25.06%

CCN(CC)CCCNCc1cc2cccc(C)c2[nH]c1=O
Percent Effect (30.3 µM, […]): -3.275%

CCN(CC)CCCNCc1cc2cc(C)ccc2[nH]c1=O
Percent Effect (30.3 µM, […]): -2.792%

CCN(CC)CCCNCc1cc2cc(C)cc(C)c2[nH]c1=O
Percent Effect (30.3 µM, […]): 66.62%

Cc1cc(C(=O)NCCN2CCCCC2C)nn1C(C)(C)C (configuration not stated)
Percent Effect (30 µM, 30.03 µM): -37.93%

Cl.O=C(Nc1cccc(CNCc2ccsc2)c1)C1CC1
Percent Effect (10 µM): -60.42%

COCc1cc(NCCCSc2nnc(C)s2)ncn1
Percent Effect (30 µM, 30.03 µM): 0.4948%

CNC(=O)CC1CC2(CCN(CC3CC3)CC2)Oc2ccccc21.O=C(O)C(F)(F)F (configuration not stated)
Percent Effect (30.3 µM, […]): -8.019%

O=C(CCc1nc(-c2ccccc2)no1)N[C@H]1COC[C@@H]1N1CCCC1
Percent Effect (30.3 µM, […]): 62.68%

CCO[C@H]1COC[C@@H]1NC(=O)CCc1nc(-c2ccccc2)no1
Percent Effect (30.3 µM, […]): -3.299%

CO[C@H]1CNC[C@@H]1NC(=O)CCc1nc(-c2ccccc2)no1
Percent Effect (30.3 µM, […]): 14.68%

COCCN1C(=O)[C@H]2CC[C@@H]1CN(S(=O)(=O)c1ccc(OC)cc1)C2
Percent Effect (30.3 µM, […]): -80.52%

Cc1cc(NCCS(C)(=O)=O)nc2cc3c(cc12)CCC3
Percent Effect (30 µM, 30.03 µM): 3.514%

COc1cc2nc(NCCN3CCNC3=O)cc(C)c2cc1OC
Percent Effect (30 µM, 30.03 µM): 57.38%

COc1cc2nc(NCCNS(C)(=O)=O)cc(C)c2cc1OC
Percent Effect (30 µM, 30.03 µM): 21.73%

Cc1cc(NCCNS(C)(=O)=O)nc2cc3c(cc12)CCC3
Percent Effect (30 µM, 30.03 µM): 12.23%

Cc1cc(NCCN2CCNC2=O)nc2cc3c(cc12)CCC3
Percent Effect (30 µM, 30.03 µM): 101.3%

COc1cc(OC)c2nc(NCCN3CCNC3=O)cc(C)c2c1
Percent Effect (30 µM, 30.03 µM): 22.56%

Cc1cc(C(=O)N2CCn3cc(CN4CCOCC4)nc3C2)no1.O=C(O)C(F)(F)F
Percent Effect (30.3 µM, […]): -304.6%

CN1CC(=O)N(c2ccsc2)CC12CCN(C(=O)CC1CCCC1)C2.O=C(O)C(F)(F)F (configuration not stated)
Percent Effect (30 µM, 30.03 µM): 8.203%

O=C(C[C@@H]1COC[C@H]2CN(C3CCCC3)C[C@@H]12)NCc1cccnc1.O=C(O)C(F)(F)F.O=C(O)C(F)(F)F
Percent Effect (30.3 µM, […]): 5.505%

Cc1noc(CN2CCC(Cc3ccc(F)cc3)CC2)n1
Percent Effect (30.3 µM, […]): -2.984%

CN(C)C(=O)N1C[C@@H]2CC[C@H](C1)N(Cc1nnc(C3CC3)o1)C2
Percent Effect (30 µM, 30.03 µM): -29.28%

Nc1cc(-c2cc(O)cc(C(=O)O)c2)c2cc[nH]c2n1
Percent Effect (30 µM, 30.03 µM): -9.984%

CCCNCc1ccc(-c2ccnc3[nH]ccc23)cc1
Percent Effect (30.3 µM, […]): 63.66%

Cc1cnccc1-c1cc(NCCO)nc2[nH]ccc12
Percent Effect (30 µM, 30.03 µM): -32%

CCCNCc1ccc(-c2cc(N)nc3[nH]ccc23)cc1
Percent Effect (30.3 µM, […]): 58.31%

CCNCCOc1ccc(-c2cc(N)nc3[nH]ccc23)cc1
Percent Effect (30.3 µM, […]): 21.45%

CNc1cc(-c2ccc(COCCN)cc2)c2cc[nH]c2n1
Percent Effect (30 µM, 30.03 µM): -16.28%

CC(C)N1CCC(c2nc3ccc(-c4ccnn4C)cn3n2)CC1.O=C(O)C(F)(F)F
Percent Effect (30.3 µM, […]): -11.51%

O=C(CC1CCCC1)N1CCC2(CCN2Cc2ccc(F)cc2)C1.O=C(O)C(F)(F)F (configuration not stated)
Percent Effect (30.3 µM, […]): -0.9298%

CCc1nnc(CN(C)CC2CCCCC2)o1
Percent Effect (30 µM, 30.03 µM): -20.72%

Cc1ncnc2c1CCN(C(=O)c1cnccn1)CC2
Percent Effect (30.3 µM, […]): 17.88%

Cc1cnc(C(=O)N2CCc3ncnc(C)c3CC2)cn1
Percent Effect (30 µM, 30.03 µM): 54.93%

Cc1ccc(C(=O)N2CCc3ncnc(C)c3CC2)cn1
Percent Effect (30 µM, 30.03 µM): 1.33%

CCNC(=O)N(C)C1CCN(Cc2ncc(C)c(OC)c2C)CC1
Percent Effect (10 µM): -34.27%

Cc1cc(C(=O)N2CCC3(CC2)CC(c2cccnc2)C(=O)N3)no1.O=C(O)C(F)(F)F (configuration not stated)
Percent Effect (30 µM, 30.03 µM): -44.38%

O=C1CC(NCc2ccccn2)CN1CCc1ccc(F)cc1 (configuration not stated)
Percent Effect (30 µM, 30.03 µM): 2.338%

O=C1CC(NCc2ncc[nH]2)CN1CCc1cccc(Cl)c1 (configuration not stated)
Percent Effect (30 µM, 30.03 µM): 84.65%

Cc1ncc(CNC2CC(=O)N(CCc3ccc(F)cc3)C2)n1C (configuration not stated)
Percent Effect (30 µM, 30.03 µM): 23.38%

O=C1CC(NCc2ccncc2)CN1CCc1cccc(Cl)c1 (configuration not stated)
Percent Effect (30 µM, 30.03 µM): -25.97%

COc1ccc(CCN2CC(NCc3ncc[nH]3)CC2=O)cc1 (configuration not stated)
Percent Effect (30 µM, 30.03 µM): 64.92%

Cc1nc[nH]c1CNC1CC(=O)N(CCc2cccc(Cl)c2)C1 (configuration not stated)
Percent Effect (30 µM, 30.03 µM): -48.22%

CCN1CCN(C(C)CNC(=O)Nc2nc3ccccc3s2)CC1 (configuration not stated)
Percent Effect (30.3 µM, […]): 21.11%

Fc1ccc(CN2CCc3ncnc(C4CC4)c3CC2)cc1.O=C(O)C(F)(F)F
Percent Effect (30 µM, 30.03 µM): -12.14%

Cc1ccc(O)c(-c2cc(NCCO)nc3[nH]ccc23)c1
Percent Effect (30 µM, 30.03 µM): -9.914%

CC(=O)N1[C@H](CN(C)C)C[C@@H]2CN(C(=O)c3occc3C)CC[C@@H]21.O=C(O)C(F)(F)F
Percent Effect (30.3 µM, […]): -4.239%
